# Tests used:
# Test in all cases: DAPPL (digital affinity profiling via proximity ligation, sequencing); 10 mM Tris-HCl pH 7.5, 50 mM NaCl, 1 mM DTT, 4% glycerol, room temperature, 30 min; GST-TFs on glutathione beads, 16-mer random dsDNA library, 0.1% formaldehyde crosslink after washing; high values mean tight binding
# FEV = molecular target: T1, FEV (Homo sapiens, UniProt Q99581 1-238); conditions: protein: recombinant; tags: N-terminal GST; dsDNA, one strand shown
# T1 sequence: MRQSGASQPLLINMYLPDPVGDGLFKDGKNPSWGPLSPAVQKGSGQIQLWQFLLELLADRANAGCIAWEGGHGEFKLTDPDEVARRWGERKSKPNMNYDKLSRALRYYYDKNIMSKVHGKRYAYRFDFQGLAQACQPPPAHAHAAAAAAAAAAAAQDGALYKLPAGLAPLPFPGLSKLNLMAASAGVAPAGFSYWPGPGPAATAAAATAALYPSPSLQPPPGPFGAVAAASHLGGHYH
# Method in brief: (§1)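 A tag-only sample was pooled with DNA-barcoded human transcription factors that had been expressed in yeast as GST fusions and captured on glutathione beads. The pools were incubated for 30 min at room temperature with 200 nmole of a random double-stranded 16-mer DNA library in Tris/NaCl/DTT/glycerol buffer, then washed, crosslinked with 0.1% formaldehyde, proximity-ligated (BsaI/T4 ligase, 1 h, 37 °C), PCR-amplified and sequenced on an Illumina NextSeq500. Binding signal is each hexamer's read frequency for a factor divided by its frequency for the tag-only sample.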
# ETV5 = ETV5 (Homo sapiens, UniProt P41161 1-510); conditions: protein: recombinant; tags: N-terminal GST; dsDNA, one strand shown
# Method in brief: as §1
# HSF1 = HSF1 (Homo sapiens, UniProt Q00613 1-529); conditions: protein: recombinant; tags: N-terminal GST; chain copies: 3; dsDNA, one strand shown
# Method in brief: as §1
# SPIC = molecular target: T2, SPIC (Homo sapiens, UniProt Q8N5J4 1-248); conditions: protein: recombinant; tags: N-terminal GST; dsDNA, one strand shown
# T2 sequence: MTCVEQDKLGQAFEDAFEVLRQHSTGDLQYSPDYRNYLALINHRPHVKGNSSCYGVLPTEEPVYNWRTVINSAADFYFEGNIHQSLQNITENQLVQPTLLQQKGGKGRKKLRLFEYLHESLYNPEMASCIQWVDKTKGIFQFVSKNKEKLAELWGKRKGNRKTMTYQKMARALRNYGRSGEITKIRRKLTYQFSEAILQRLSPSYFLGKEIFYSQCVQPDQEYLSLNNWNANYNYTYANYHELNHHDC
# Method in brief: as §1
# ELF4 = ELF4 (Homo sapiens, UniProt Q99607 1-663); conditions: protein: recombinant; tags: N-terminal GST; dsDNA, one strand shown
# Method in brief: as §1
# ELK4 = molecular target: T3, ELK4 (Homo sapiens, UniProt P28324-2 1-405); conditions: protein: recombinant; tags: N-terminal GST; dsDNA, one strand shown
# T3 sequence: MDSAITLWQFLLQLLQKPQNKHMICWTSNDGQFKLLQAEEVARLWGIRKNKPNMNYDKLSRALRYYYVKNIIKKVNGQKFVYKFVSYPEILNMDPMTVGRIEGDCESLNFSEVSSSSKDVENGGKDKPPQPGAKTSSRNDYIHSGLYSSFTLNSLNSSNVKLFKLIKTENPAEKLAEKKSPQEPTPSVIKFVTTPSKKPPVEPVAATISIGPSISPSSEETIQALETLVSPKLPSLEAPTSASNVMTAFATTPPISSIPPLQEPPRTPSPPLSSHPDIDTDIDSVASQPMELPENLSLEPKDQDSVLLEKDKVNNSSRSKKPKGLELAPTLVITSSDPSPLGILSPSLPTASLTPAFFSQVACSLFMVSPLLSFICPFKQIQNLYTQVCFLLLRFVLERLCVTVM
# Method in brief: as §1
# ETV2 = molecular target: T4, ETV2 (Homo sapiens, UniProt O00321 1-342); conditions: protein: recombinant; tags: N-terminal GST; dsDNA, one strand shown
# T4 sequence: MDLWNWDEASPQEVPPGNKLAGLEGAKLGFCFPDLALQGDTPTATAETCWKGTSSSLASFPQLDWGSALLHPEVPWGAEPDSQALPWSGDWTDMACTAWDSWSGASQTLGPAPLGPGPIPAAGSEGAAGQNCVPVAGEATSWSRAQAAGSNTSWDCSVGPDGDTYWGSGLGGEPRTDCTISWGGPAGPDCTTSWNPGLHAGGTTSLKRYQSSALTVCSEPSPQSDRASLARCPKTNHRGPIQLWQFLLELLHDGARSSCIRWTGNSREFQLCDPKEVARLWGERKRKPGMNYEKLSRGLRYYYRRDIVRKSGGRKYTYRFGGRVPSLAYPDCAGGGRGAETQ
# Method in brief: as §1
# ELF3 = molecular target: T5, ELF3 (Homo sapiens, UniProt P78545 1-371); conditions: protein: recombinant; tags: N-terminal GST; dsDNA, one strand shown
# T5 sequence: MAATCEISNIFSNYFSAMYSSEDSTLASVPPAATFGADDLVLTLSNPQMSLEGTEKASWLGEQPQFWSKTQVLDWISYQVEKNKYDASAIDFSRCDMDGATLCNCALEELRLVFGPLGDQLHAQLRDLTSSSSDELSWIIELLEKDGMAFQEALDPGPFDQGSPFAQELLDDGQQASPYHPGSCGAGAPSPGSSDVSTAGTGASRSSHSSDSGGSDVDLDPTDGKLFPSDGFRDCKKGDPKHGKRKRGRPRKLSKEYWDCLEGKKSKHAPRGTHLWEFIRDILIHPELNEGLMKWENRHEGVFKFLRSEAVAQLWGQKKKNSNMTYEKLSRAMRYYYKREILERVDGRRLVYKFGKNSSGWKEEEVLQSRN
# Method in brief: as §1
# CRX = CRX (Homo sapiens, UniProt O43186 1-299); conditions: protein: recombinant; tags: N-terminal GST; dsDNA, one strand shown
# Method in brief: as §1
# ETV1 = ETV1 (Homo sapiens, UniProt P50549 1-477); conditions: protein: recombinant; tags: N-terminal GST; dsDNA, one strand shown
# Method in brief: as §1
# ERF = molecular target: T6, ERF (Homo sapiens, UniProt P50548 1-548); conditions: protein: recombinant; tags: N-terminal GST; dsDNA, one strand shown
# T6 sequence: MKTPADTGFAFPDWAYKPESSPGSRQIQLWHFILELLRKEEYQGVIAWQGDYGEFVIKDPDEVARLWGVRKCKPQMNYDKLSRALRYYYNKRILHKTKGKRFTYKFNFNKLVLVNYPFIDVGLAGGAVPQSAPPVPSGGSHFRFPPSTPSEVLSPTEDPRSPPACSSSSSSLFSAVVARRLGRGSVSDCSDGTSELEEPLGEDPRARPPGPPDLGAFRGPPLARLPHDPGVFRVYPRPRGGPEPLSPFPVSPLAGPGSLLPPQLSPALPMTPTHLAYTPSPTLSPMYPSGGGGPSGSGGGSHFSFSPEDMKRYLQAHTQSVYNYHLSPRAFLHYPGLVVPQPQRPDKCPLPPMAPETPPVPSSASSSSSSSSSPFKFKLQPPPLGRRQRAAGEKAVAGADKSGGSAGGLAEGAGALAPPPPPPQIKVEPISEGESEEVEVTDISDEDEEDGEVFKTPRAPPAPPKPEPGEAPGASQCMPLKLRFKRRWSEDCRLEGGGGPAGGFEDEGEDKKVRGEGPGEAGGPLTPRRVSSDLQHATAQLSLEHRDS
# Method in brief: as §1
# ETV3L = molecular target: T7, ETV3L (Homo sapiens, UniProt Q6ZN32 1-361); conditions: protein: recombinant; tags: N-terminal GST; dsDNA, one strand shown
# T7 sequence: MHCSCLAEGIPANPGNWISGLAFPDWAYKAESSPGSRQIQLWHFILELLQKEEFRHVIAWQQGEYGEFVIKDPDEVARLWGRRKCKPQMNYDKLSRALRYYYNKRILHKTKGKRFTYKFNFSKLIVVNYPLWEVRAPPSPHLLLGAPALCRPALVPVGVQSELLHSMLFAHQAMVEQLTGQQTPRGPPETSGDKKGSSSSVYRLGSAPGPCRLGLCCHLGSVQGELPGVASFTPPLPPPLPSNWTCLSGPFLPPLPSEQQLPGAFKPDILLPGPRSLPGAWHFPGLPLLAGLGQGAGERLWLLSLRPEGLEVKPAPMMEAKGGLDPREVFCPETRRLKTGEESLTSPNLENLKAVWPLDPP
# Method in brief: as §1
# ETS2 = molecular target: T8, ETS2 (Homo sapiens, UniProt P15036 1-469); conditions: protein: recombinant; tags: N-terminal GST; dsDNA, one strand shown
# T8 sequence: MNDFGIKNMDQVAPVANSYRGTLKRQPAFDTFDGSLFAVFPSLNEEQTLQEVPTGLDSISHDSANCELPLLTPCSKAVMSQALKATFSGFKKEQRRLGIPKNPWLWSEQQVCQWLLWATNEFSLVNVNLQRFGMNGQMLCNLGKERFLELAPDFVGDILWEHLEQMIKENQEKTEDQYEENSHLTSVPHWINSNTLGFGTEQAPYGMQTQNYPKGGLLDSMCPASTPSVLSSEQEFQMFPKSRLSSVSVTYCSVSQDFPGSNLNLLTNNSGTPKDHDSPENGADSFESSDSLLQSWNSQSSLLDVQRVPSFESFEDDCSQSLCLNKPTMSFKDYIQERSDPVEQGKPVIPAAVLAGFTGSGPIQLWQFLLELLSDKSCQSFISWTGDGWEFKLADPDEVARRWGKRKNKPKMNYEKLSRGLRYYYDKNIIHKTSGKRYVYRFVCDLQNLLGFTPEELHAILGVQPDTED
# Method in brief: as §1
# SPDEF = molecular target: T9, SPDEF (Homo sapiens, UniProt O95238 1-335); conditions: protein: recombinant; tags: N-terminal GST; dsDNA, one strand shown
# T9 sequence: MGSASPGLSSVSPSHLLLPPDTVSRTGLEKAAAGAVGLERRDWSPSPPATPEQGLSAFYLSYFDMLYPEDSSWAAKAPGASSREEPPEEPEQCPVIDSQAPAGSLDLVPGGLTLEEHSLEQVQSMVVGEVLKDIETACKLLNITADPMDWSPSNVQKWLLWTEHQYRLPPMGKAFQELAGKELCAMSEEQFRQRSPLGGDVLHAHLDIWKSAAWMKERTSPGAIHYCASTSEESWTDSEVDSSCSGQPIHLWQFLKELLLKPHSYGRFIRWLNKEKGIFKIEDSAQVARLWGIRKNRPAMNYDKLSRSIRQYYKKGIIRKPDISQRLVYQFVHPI
# Method in brief: as §1
# ETV7 = molecular target: T10, ETV7 (Homo sapiens, UniProt Q9Y603 1-341); conditions: protein: recombinant; tags: N-terminal GST; dsDNA, one strand shown
# T10 sequence: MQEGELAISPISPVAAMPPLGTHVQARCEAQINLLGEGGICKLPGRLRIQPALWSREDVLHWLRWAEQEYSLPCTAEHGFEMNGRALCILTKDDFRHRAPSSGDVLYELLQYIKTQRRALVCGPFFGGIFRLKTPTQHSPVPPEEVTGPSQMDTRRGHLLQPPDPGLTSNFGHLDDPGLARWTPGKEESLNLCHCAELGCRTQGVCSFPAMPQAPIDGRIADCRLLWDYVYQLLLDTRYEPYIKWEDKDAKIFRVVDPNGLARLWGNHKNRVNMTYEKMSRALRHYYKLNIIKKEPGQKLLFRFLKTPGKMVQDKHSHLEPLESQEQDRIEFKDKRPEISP
# Method in brief: as §1
# ELF5 = molecular target: T11, ELF5 (Homo sapiens, UniProt Q9UKW6-2 1-255); conditions: protein: recombinant; tags: N-terminal GST; dsDNA, one strand shown
# T11 sequence: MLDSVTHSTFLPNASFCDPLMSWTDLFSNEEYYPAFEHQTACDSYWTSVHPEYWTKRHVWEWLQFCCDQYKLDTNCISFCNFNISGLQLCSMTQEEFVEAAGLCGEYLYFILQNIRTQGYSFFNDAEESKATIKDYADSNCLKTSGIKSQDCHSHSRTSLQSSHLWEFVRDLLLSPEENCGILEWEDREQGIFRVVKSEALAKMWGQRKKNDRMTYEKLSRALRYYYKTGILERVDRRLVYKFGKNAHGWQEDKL
# Method in brief: as §1
# ETV3 = molecular target: T12, ETV3 (Homo sapiens, UniProt P41162-2 1-143); conditions: protein: recombinant; tags: N-terminal GST; dsDNA, one strand shown
# T12 sequence: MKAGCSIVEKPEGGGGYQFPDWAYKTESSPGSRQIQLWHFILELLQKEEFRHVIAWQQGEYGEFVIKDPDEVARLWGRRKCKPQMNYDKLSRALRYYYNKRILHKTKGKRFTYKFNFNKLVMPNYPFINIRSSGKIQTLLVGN
# Method in brief: as §1
# ETV6 = ETV6 (Homo sapiens, UniProt P41212 1-452); conditions: protein: recombinant; tags: N-terminal GST; dsDNA, one strand shown
# Method in brief: as §1
# HSF1, sequence (Q00613 whole entry): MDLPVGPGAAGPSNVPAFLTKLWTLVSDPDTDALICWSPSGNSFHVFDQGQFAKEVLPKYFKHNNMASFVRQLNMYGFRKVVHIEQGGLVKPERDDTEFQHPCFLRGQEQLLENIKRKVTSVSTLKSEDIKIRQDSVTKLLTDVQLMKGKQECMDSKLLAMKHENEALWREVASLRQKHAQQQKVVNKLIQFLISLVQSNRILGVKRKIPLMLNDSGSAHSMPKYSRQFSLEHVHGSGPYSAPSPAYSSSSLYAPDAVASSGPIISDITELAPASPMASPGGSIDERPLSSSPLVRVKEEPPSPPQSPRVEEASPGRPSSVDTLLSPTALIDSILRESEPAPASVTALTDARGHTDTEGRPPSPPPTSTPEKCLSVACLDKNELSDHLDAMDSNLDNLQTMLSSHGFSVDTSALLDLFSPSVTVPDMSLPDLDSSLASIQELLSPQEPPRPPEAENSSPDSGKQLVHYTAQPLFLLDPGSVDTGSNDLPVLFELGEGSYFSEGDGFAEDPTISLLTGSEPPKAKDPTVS
# ETV6, sequence (P41212 whole entry): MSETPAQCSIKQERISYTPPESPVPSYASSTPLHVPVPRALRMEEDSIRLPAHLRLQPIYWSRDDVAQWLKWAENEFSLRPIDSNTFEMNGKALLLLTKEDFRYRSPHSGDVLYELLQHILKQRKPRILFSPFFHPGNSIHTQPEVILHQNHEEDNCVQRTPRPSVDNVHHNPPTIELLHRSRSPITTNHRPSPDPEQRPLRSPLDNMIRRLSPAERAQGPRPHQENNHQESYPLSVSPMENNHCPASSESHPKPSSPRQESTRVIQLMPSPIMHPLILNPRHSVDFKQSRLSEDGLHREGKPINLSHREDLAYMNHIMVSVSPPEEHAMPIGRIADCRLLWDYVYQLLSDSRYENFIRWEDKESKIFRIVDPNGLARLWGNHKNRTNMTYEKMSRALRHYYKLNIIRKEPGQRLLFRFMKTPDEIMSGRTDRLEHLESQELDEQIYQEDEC
# CRX, sequence (O43186 whole entry): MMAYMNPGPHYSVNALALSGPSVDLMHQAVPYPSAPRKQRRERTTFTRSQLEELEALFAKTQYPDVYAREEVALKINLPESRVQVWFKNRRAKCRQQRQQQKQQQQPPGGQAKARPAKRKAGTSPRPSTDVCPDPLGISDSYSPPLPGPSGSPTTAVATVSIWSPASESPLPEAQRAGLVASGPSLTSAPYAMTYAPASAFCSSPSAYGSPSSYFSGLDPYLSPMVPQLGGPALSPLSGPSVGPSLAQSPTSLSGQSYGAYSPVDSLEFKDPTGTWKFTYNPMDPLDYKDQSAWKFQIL
# ETV5, sequence (P41161 whole entry): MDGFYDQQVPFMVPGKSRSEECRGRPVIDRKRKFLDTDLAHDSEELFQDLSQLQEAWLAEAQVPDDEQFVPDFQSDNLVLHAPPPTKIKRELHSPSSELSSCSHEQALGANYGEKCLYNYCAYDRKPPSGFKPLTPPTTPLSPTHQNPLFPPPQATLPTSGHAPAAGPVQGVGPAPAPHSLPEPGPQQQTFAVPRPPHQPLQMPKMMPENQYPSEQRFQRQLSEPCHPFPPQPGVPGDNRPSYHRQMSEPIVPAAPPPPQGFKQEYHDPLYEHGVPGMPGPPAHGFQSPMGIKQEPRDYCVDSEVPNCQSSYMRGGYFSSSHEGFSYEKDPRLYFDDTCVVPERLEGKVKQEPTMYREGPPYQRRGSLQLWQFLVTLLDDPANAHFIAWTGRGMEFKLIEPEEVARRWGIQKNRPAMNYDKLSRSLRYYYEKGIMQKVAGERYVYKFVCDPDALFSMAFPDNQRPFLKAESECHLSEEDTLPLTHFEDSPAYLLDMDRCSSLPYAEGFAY
# ELF4, sequence (Q99607 whole entry): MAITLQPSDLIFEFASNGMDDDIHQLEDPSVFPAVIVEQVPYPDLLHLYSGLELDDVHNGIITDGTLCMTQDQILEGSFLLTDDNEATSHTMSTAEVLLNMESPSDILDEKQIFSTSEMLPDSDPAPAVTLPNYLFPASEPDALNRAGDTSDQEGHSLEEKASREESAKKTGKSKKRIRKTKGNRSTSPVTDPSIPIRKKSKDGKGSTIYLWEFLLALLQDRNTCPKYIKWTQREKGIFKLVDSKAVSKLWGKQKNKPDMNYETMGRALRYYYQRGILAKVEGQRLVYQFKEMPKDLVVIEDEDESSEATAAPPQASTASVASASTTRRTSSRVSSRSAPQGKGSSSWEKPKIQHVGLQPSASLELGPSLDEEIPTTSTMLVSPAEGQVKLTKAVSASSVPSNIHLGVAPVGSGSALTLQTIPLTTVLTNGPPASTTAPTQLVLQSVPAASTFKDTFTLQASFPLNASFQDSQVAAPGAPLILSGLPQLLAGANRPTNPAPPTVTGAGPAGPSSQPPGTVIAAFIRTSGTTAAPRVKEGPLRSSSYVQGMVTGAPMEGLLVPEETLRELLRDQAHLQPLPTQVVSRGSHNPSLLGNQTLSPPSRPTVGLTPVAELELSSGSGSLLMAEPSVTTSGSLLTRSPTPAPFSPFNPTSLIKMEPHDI
# ETV1, sequence (P50549 whole entry): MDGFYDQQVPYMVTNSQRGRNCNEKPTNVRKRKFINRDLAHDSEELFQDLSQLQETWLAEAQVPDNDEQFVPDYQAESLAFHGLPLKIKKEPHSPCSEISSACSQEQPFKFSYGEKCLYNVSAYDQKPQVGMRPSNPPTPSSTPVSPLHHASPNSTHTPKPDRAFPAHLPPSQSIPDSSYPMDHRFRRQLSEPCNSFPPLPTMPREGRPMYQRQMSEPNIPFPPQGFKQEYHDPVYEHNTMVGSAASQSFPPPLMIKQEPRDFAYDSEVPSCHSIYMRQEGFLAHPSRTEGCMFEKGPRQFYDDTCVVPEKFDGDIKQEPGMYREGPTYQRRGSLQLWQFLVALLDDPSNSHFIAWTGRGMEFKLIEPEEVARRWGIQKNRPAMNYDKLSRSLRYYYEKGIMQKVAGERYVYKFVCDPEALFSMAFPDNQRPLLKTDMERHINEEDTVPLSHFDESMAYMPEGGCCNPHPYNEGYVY
sequence,measurement,setting,value
TAAATA,binding signal,FEV,"1.19 fold enrichment (6-mer frequency, TF over GST control)"
same,binding signal,ETV5,"1.27 fold enrichment (6-mer frequency, TF over GST control)"
same,binding signal,HSF1,"1.6 fold enrichment (6-mer frequency, TF over GST control)"
same,binding signal,SPIC,"1.17 fold enrichment (6-mer frequency, TF over GST control)"
same,binding signal,ELF4,"1.26 fold enrichment (6-mer frequency, TF over GST control)"
same,binding signal,ELK4,"1.27 fold enrichment (6-mer frequency, TF over GST control)"
same,binding signal,ETV2,"1.36 fold enrichment (6-mer frequency, TF over GST control)"
same,binding signal,ELF3,"1.3 fold enrichment (6-mer frequency, TF over GST control)"
same,binding signal,CRX,"2.12 fold enrichment (6-mer frequency, TF over GST control)"
same,binding signal,ETV1,"1.24 fold enrichment (6-mer frequency, TF over GST control)"
same,binding signal,ERF,"1.21 fold enrichment (6-mer frequency, TF over GST control)"
same,binding signal,ETV3L,"1.27 fold enrichment (6-mer frequency, TF over GST control)"
same,binding signal,ETS2,"1.27 fold enrichment (6-mer frequency, TF over GST control)"
same,binding signal,SPDEF,"1.15 fold enrichment (6-mer frequency, TF over GST control)"
same,binding signal,ETV7,"1.31 fold enrichment (6-mer frequency, TF over GST control)"
same,binding signal,ELF5,"1.16 fold enrichment (6-mer frequency, TF over GST control)"
same,binding signal,ETV3,"1.28 fold enrichment (6-mer frequency, TF over GST control)"
same,binding signal,ETV6,"1.32 fold enrichment (6-mer frequency, TF over GST control)"

# From article PMC7862700, “An all-to-all approach to the identification of sequence-specific readers for epigenetic DNA modifications on cytosine”
